Source: PubChem BioAssay (Tox21)
Records with an inconclusive call do not appear. Active and inactive are the calls of the source. Unless noted, calls follow the shape of the full dose curve.

Assays:
[1] = Nuclear factor erythroid 2-related factor 2/antioxidant responsive element (Nrf2/ARE) small molecule agonists: luciferase reporter gene qHTS assay in human keratinocytes (AID 1919969); also: nearly all actives have a fitted effect of over 35% in size; also: potency is read from the fitted curve at half-maximal effect
[2] = target: Gonadotropin-releasing hormone receptor (Homo sapiens) (UniProt P30968); test: Human gonadotropin-releasing hormone receptor (GnRHR) small molecule agonists, calcium flux assay in GnRHR-HEK293 cells (AID 1920063); also: nearly all actives have a fitted effect of over 35% in size
Outline: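 HEK293 cells stably expressing human GnRHR were dye-loaded for 1 h at 37 C. Compound was added in agonist mode and fluorescence (Ex/Em 480/540) recorded kinetically for 3 min. Fifteen concentrations, triplicates.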

[3] = target: KiSS-1 receptor (Homo sapiens) (UniProt Q969F8); test: Human kisspeptin (KISS1R) small molecule agonists, calcium flux assay in KISS1R-HEK293 cells (AID 1920064; active = well fitted activation curve with a large enough effect in the repeat runs)
Outline: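 HEK293 cells stably expressing human KISS1R were loaded with calcium dye for 1 h at 37 C, then given compound; fluorescence (Ex/Em 480/540) was read kinetically for 3 min. Fifteen concentrations, triplicate.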

[4] = G protein-coupled receptor (GPCR) small molecule agonists, calcium flux assay: HEK293 wild type cell line counter screen (AID 1920065)
Outline: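 Wild-type HEK293 cells plated 18 h, loaded with calcium dye 1 h at 37 C, then compounds added in agonist mode (ATP as positive control). Kinetic fluorescence Ex/Em 480/540 recorded 3 min at 1 sec intervals; 15 concentrations, triplicate.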

[5] = p53 small molecule agonists, cell-based qHTS assay with rat liver microsomes (AID 1963578)
Outline: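 Rat liver microsome activation: microsomes 0.5 mg/mL, NADPH 0.5 mg/mL final; p53RE-bla cells, 16 h 37 C; LiveBLAzer readout, 2 h RT dark.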

[6] = p53 small molecule agonists, cell-based qHTS assay with human liver microsomes: qHTS cell viability counter screen (AID 1963579); also: nearly all actives have a fitted effect of over 45% in size
Outline: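 Luminescent CellTiter-Glo read-out, 30 min at room temperature, gauged cytotoxicity in p53RE-bla cells exposed 16 h at 37 C to DMSO-dissolved compounds with metabolic activation by human liver microsomes and NADPH, each 0.5 mg/mL final.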

[7] = p53 small molecule agonists, cell-based qHTS assay (AID 1963582; active = well fitted activation curve with a large enough effect in the signal ratio in the repeat runs, not every such curve was filed as active; the % refers to the signal ratio)
Outline: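 p53RE-bla reporter cells, compounds added in DMSO after 5 h plating, incubated 16 h at 37 C. Beta-lactamase read via 2 h room-temperature LiveBLAzer B/G FRET substrate, fluorescence intensity.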

[8] = target: 5-hydroxytryptamine receptor 2A (Homo sapiens) (UniProt P28223); test: 5-hydroxytryptamine receptor 2A (HTR2A) small molecule antagonists, cell-based qHTS assay (AID 1963586); also: nearly all actives have a fitted effect of over 45% in size; also: potency is read from the fitted curve at half-maximal effect
Outline: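 Antagonist-mode intracellular calcium assay: DOI (4 nM) added after 5 min compound pre-incubation at room temperature to dye-loaded HTR2A-CHO cells. Fluorescence followed for 3 min, sampled every second.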

[9] = target: 5-hydroxytryptamine receptor 2A (Homo sapiens) (UniProt P28223); test: 5-hydroxytryptamine receptor 2A (HTR2A) small molecule agonists, cell-based qHTS assay (AID 1963587); also: nearly all actives have a fitted effect of over 30% in size; also: potency is read from the fitted curve at half-maximal effect
Outline: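 Kinetic calcium-flux fluorescence (2 min, 1 sec intervals) after compound addition in agonist mode. HTR2A-CHO cells were cultured 18 h, then dye-loaded 1 h at 37 C.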

[10] = target: Muscarinic acetylcholine receptor M1 (Homo sapiens) (UniProt P11229); test: Cholinergic receptor muscarinic 1 (CHRM1) small molecule agonists, cell-based qHTS assay (AID 1963589); also: nearly all actives have a fitted effect of over 35% in size
Outline: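 CHO cells stably expressing human CHRM1 were loaded with calcium dye for 1 h at 37 C, then compound was added in agonist mode. Intracellular calcium fluorescence was followed kinetically at 1 s intervals. Fifteen concentrations were tested in three independent runs.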

[11] = cAMP Responsive Elements (CRE) small molecule agonists, cell-based qHTS assay (AID 1963590)
Outline: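 CRE-bla HEK 293T cells, 2,000/well in DMEM with 10% dialyzed FBS and 25 mM HEPES, pre-incubated 18 h at 37 C, then exposed to compound 3 h at 37 C. Beta-lactamase reporter read with LiveBLAzer B/G FRET substrate after 2 h at room temperature.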

[12] = target: D(2) dopamine receptor (Homo sapiens) (UniProt P14416); test: Dopamine D2 receptor (DRD2) small molecule agonists, cell-based qHTS assay (AID 1963594); also: nearly all actives have a fitted effect of over 35% in size
Outline: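 cAMP accumulation in DRD2-HEK293 cells measured by HTRF after 1 h detection; compounds added 10 min before NKH477 (200nM […]) forskolin-analogue stimulation, 30 min at room temperature, with Ro20-1724 present at 0.1 mM final.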

[13] = target: D(2) dopamine receptor (Homo sapiens) (UniProt P14416); test: Dopamine D2 receptor (DRD2) small molecule antagonists, cell-based qHTS assay (AID 1963595; active = well fitted inhibition curve with a large enough effect in the signal ratio in the repeat runs, with a control signal flat; the % refers to the signal ratio)
Outline: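 Cells were plated and grown for 24 h at 37 °C. Ro20-1724 (0.1 mM final) went in first, then compound for 10 min. NKH477 (200 nM) with quinpirole (12 nM) followed for 30 min at RT, then HTRF detection reagents for 1 h.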

[14] = p53 small molecule agonists, cell-based qHTS assay with human liver microsomes (AID 1963577);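 also: p53 response element beta-lactamase reporter cells with liver microsomes plus NADPH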
Outline: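 p53RE-bla cells; 5 h settle, 37 C/5% CO2; cpd + HLM 0.5 mg/mL + NADPH 0.5 mg/mL (final); 16 h 37 C; LiveBLAzer 2 h RT dark; fluorescence readout.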

[15] = p53 small molecule agonists, cell-based qHTS assay with rat liver microsomes: qHTS cell viability counter screen (AID 1963580); also: nearly all actives have a fitted effect of over 45% in size
Outline: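 HCT-116 p53RE-bla, 4,000 cells/well, 5 h pre-incubation; cpd + rat liver microsomes 0.5 mg/mL + NADPH 0.5 mg/mL (final); 16 h, 37 C; CellTiter-Glo, 30 min RT; luminescence.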

[16] = p53 small molecule agonists, cell-based qHTS assay: qHTS cell viability counter screen (AID 1963581); also: nearly all actives have a fitted effect of over 45% in size
Outline: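 p53RE-bla HCT-116 cells, compounds added 5 h after plating and incubated 16 h at 37 C. Cytotoxicity measured in the same wells as intracellular ATP by CellTiter-Glo luminescence after 30 min at room temperature.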

[17] = target: Beta-2 adrenergic receptor (Homo sapiens) (UniProt P07550); test: Adrenergic beta2 receptor (ADRB2) small molecule antagonists, cell-based qHTS assay (AID 1963592); also: series mostly up to about 92 µM; nearly all actives have a fitted effect of over 50% in size
Outline: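 Cells (CHO, stable ADRB2 overexpression) incubated 18-20hr at 37C; compounds added from DMSO; agonist mix (1nM isoproterenol, 100uM IBMX, 25uM Ro-20-1724) added; 0.5hr RT; d2-cAMP and anti-cAMP-cryptate added; 1hr RT; 665/615 nm read.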

[18] = target: Muscarinic acetylcholine receptor M1 (Homo sapiens) (UniProt P11229); test: Cholinergic receptor muscarinic 1 (CHRM1) small molecule antagonists, cell-based qHTS assay (AID 1963588); also: nearly all actives have a fitted effect of over 40% in size
Outline: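 CHRM1-CHO calcium-flux assay, antagonist mode. Cells were seeded 18 h, dye-loaded 1 h at 37 C and given compound for 5 min at RT, then acetylcholine was added at 50nM. FDSS fluorescence was read 3 min; 15 concentrations, three runs.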

[19] = target: Beta-2 adrenergic receptor (Homo sapiens) (UniProt P07550); test: Adrenergic beta2 receptor (ADRB2) small molecule agonists, cell-based qHTS assay (AID 1963593);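 also: CHO cells stably overexpressing human ADRB2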
Outline: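 CHO cells stably over-expressing ADRB2 were plated overnight at 37C, then dosed with compounds plus a stimulation mix containing 100uM IBMX and 25uM Ro-20-1724 for 0.5hr at room temperature. cAMP was measured by HTRF competition, 1hr.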

[20] = cAMP Responsive Elements (CRE) small molecule antagonists, cell-based qHTS assay (AID 1963591; active = well fitted inhibition curve with a large enough effect in the signal ratio in the repeat runs, not every such curve was filed as active; the % refers to the signal ratio)
Outline: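 CRE-bla HEK293T cells plated 18 h, then given compound plus NKH477 at 0.25 uM final for 3 h at 37C. Beta-lactamase reporter read with LiveBLAzer B/G FRET substrate after 2 h at room temperature.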

Measured: Potency

D(2) dopamine receptor (Homo sapiens), sequence (P14416 whole entry, looked up): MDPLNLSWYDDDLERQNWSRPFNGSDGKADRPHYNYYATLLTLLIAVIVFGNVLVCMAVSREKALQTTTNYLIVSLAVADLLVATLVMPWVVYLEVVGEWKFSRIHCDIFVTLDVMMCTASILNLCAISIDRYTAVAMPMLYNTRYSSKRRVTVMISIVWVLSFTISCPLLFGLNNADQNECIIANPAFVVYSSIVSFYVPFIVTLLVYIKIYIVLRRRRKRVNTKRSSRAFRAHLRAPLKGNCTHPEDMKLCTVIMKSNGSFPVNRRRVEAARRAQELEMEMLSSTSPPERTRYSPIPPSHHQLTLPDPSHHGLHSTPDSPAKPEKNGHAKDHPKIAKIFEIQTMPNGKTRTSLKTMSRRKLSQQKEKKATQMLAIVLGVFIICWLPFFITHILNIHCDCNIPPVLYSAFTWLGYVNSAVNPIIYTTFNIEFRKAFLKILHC
Muscarinic acetylcholine receptor M1 (Homo sapiens), sequence (P11229 whole entry, looked up): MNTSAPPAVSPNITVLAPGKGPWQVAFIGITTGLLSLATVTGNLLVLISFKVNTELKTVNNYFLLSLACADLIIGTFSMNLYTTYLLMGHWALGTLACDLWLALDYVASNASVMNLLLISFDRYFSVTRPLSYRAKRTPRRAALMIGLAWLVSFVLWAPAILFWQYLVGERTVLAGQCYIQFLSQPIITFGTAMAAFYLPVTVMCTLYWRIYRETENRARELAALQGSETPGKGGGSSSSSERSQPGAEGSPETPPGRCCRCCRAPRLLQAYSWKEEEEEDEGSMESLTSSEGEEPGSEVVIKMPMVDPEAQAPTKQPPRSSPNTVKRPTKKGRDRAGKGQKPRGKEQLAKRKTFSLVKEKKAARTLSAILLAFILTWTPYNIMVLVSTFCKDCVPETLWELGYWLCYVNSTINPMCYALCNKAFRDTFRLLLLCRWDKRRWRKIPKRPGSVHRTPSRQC
KiSS-1 receptor (Homo sapiens), sequence (Q969F8 whole entry, looked up): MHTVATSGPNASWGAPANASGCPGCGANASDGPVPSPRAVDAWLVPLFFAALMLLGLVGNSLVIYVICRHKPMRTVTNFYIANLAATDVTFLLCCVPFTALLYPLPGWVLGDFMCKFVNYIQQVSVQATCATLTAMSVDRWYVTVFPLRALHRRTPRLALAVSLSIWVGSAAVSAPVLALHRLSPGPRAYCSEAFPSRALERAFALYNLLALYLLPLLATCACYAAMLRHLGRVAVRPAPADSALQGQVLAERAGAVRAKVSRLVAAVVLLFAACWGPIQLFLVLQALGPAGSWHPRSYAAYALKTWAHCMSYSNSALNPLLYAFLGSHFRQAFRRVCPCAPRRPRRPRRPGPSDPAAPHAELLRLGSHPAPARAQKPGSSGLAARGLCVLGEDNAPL
5-hydroxytryptamine receptor 2A (Homo sapiens), sequence (P28223 whole entry, looked up): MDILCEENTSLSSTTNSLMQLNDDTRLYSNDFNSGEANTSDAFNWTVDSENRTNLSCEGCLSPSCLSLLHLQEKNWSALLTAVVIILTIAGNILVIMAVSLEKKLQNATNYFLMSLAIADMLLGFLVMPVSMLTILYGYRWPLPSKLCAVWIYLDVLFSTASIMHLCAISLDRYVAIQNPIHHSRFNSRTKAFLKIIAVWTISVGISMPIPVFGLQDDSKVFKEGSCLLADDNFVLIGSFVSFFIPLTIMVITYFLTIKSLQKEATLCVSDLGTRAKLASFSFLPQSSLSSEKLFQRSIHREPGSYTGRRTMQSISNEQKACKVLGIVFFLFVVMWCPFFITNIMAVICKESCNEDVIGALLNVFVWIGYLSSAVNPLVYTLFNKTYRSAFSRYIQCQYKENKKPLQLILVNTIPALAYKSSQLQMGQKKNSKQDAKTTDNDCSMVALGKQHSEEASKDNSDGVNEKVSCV
Gonadotropin-releasing hormone receptor (Homo sapiens), sequence (P30968 whole entry, looked up): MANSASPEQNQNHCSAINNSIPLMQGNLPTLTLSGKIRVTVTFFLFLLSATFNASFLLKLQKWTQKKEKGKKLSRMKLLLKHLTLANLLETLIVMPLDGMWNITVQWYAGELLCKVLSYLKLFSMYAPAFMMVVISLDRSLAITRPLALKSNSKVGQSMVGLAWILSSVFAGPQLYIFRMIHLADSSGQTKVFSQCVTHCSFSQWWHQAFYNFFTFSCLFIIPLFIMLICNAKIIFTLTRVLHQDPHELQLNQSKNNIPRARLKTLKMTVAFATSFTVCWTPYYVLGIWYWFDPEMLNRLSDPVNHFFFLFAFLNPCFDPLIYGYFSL
Beta-2 adrenergic receptor (Homo sapiens), sequence (P07550 whole entry, looked up): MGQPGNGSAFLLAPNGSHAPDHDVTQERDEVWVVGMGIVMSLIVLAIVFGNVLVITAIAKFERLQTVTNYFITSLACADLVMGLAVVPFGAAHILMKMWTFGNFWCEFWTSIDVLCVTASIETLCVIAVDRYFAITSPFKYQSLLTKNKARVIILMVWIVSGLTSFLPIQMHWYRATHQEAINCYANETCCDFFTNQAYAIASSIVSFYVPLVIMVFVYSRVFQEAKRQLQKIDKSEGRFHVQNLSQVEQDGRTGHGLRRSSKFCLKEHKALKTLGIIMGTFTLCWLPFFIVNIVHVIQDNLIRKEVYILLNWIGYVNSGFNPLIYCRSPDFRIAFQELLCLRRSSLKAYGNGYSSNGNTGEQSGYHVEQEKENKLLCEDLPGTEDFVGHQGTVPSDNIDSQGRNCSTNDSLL

OCCN(CCO)c1ccccc1
not listed: [14] | [15] | [16] | [17] | [18] | [19] | [20]
inactive: all other assays above

CCS(=O)(=O)CCn1c([N+](=O)[O-])cnc1C
not listed: [6] | [8] | [9] | [10] | [18] | [19] | [20]
inactive: all other assays above

CC(C)(C)C(=O)NCCCC(=O)O
not listed: [6] | [8] | [16] | [20]
inactive: all other assays above

CC(C)=CCC/C(C)=C/CC/C(C)=C/C(=O)OCC(=O)[C@@]1(O)CC[C@H]2[C@@H]3CCC4=CC(=O)C=C[C@]4(C)[C@H]3[C@@H](O)C[C@@]21C
not listed: [7] | [8] | [9] | [13] | [16] | [17] | [19]
inactive: all other assays above

OCCCc1cccnc1
not listed: [16] | [19]
inactive: all other assays above

CC(C)=CCOC(=O)c1ccccc1
not listed: [16] | [20]
inactive: all other assays above

CN1CCC[C@@H]1Cc1c[nH]c2ccc(CCS(=O)(=O)c3ccccc3)cc12
active: [8] 0.365 µM
not listed: [6] | [9] | [12] | [16] | [19]
inactive: all other assays above

CCCOC(=O)c1ccc(O)cc1
active: [1] 27.3 µM
not listed: [7] | [15] | [16] | [17] | [19]
inactive: all other assays above

CCC(C)c1cc([N+](=O)[O-])cc([N+](=O)[O-])c1OC(=O)OC(C)C (stereo not given)
active: [1] 9.69 µM
not listed: [6] | [7] | [8] | [11] | [17] | [19] | [20]
inactive: all other assays above

CC(C)Nc1cccnc1N1CCN(C(=O)c2cc3cc(NS(C)(=O)=O)ccc3[nH]2)CC1
not listed: [6] | [12] | [17] | [19] | [20]
inactive: all other assays above

CC1(C)CC(O)CC(C)(C)N1
not listed: [6] | [16] | [19]
inactive: all other assays above

C/C=C(\C)C(=O)OCCC(C)CCC=C(C)C (stereo not given)
not listed: [7] | [16] | [19]
inactive: all other assays above

CC(C)CCCCCCc1ccc(OCCOCCO)cc1
not listed: [6] | [15]
inactive: all other assays above

CCCCCCCCOCCCN
active: [9] 24.5 µM
not listed: [6] | [8] | [13] | [19]
inactive: all other assays above

CCn1cc(C(=O)O)c(=O)c2cc(F)c(N3CCNCC3)nc21
not listed: [8] | [9] | [10] | [16] | [17] | [18] | [19]
inactive: all other assays above

COc1ccc(C(=O)c2ccc(OC)cc2O)c(O)c1
active: [1] 69.1 µM
not listed: [5] | [7] | [11] | [19]
inactive: all other assays above

CC1=CC(=O)CC(C)(C)C1=O
not listed: [5] | [7] | [8] | [9] | [18] | [19]
inactive: all other assays above
